Laboratory results: PubChem BioAssay (NCI)
About 83,000 compounds went through this panel and 20% of them were active in at least one assay; those are over-represented in the sample as a whole.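 Single-concentration screen, 48 h exposure, 96-well plates. Endpoint: percent growth. Below 10 = active.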 Activity calls are given as the source filed them.

What follows are compounds tested on A549/ATCC NSCLC (assay: NCI-60 one-dose screen, 48 h (100 = growth as untreated, 0 = no growth, -100 = all killed)). Conditions: 10 µM unless noted.
Protocol: Growth inhibition of the A549/ATCC human Non-Small Cell Lung tumor cell line is measured as a screen for anti-cancer activity. Cells are grown in 96 well plates and exposed to the test compound for 48 hours. Compounds are tested at a single concentration, which is 10^-5 M for most compounds. The reported endpoint is percent growth (GI% or GIPRCNT), where numbers from 0 - 100% represent growth inhibition, and numbers from -100% - 0 represent cell death. For example, a value of 40 represents 60% growth inhibition. A value of 0 means no net growth occurred over the course of the experiment. A value of -40 indicates 40% of cells at the beginning of the experiment died by the end of the experiment. A value of -100 means all cells are dead at the end of the experiment.
NCI-60 Human Tumor Cell Lines Screen was performed using the standard one-dose NCI protocol, which is described in more detail at https://dtp.cancer.gov/discovery_development/nci-60/default.htm.
Compounds with GIPRCNT values below 10 were considered active. Activity score was based on GIPRCNT using the following formula: […]
Score is 0 for GIPRCNT values of 100 or above, 50 for GIPRCNT values of 0, and 100 for GIPRCNT values of -100.

Compound	growth
O=C(CCc1nnc(CN(c2ccccc2)c2ccccc2)o1)c1nc2ccccc2[nH]1	94.7% (inactive)
COc1ccc(C(=O)Nn2c(NCC(=O)N3c4ccccc4Sc4ccccc43)nnc2-c2ccc(O)cc2)cc1	97.5% (inactive)
O=C1/C(=C\c2cccnc2)SC(=S)N1CCc1ccc(O)cc1	93.9% (inactive)
N#Cc1c(-c2ccccc2)cc(-c2ccc(Nc3nc(Nc4ccc(F)cc4)nc(Nc4ccc(F)cc4)n3)cc2)nc1N	86.2% (inactive)
N#Cc1c(N)nc2c(C#N)c(NC(=O)c3ccccc3)nn2c1-c1ccccc1	92.6% (inactive)
COc1ccccc1NC(=O)N/C(N)=N/c1nc2ccccc2s1	25.1% (inactive)
CCOc1ccccc1-n1c(CN2CCN(C(=O)COc3ccc(CNCCCCCCN4C5CCCC4CC(OC(=O)Nc4cc(C)ccc4OC)C5)cc3)CC2)nc2ccccc2c1=O (stereo not given)	-88.2% (active)
Cc1ccccc1NC(=O)N/C(N)=N/c1nc(-c2cccc([N+](=O)[O-])c2)cs1	54.2% (inactive)
COc1cccc(-c2nn(-c3ccccc3)cc2-c2ccnc(NCCNC(=O)Nc3ccccc3)c2)c1	30.4% (inactive)
CCOC(=O)c1c2ncccc2n2c(=O)n(-c3ccccc3C)nnc12	102% (inactive)
Cc1cc(NCc2cc(Nc3ccnc4cc(Cl)ccc34)ccc2F)nc(N2CCN(c3ccccc3)CC2)n1	50.6% (inactive)
Cc1cc(NCc2cc(Nc3ccnc4cc(Cl)ccc34)ccc2F)nc(N2CCN(C)CC2)n1	23% (inactive)
CC(=O)O[C@]1(C(C)=O)CCC2C3C[C@H](C)C4=CC(=O)CC[C@]4(C)C3CC[C@@]21C (stereo not given in full)	73.3% (inactive)
COc1ccc(NC(=O)c2nc(-c3cc(OC)c(OC)c(OC)c3)n(-c3cccc4ccccc34)n2)cc1OC	50.6% (inactive)
CC/C=C\C[C@H](O)C/C=C1/C(=O)C=C[C@@H]1C/C=C\CCCCO	5.55% (active)
COC(=O)c1c2c(c(C)[n+]([O-])c1C)C(=O)C(NCc1ccc(F)c(Cl)c1)=CC2=O	1.3% (active)
NC(=O)c1ccc[n+]([C@@H]2O[C@H](COP(=O)([O-])OP(=O)(O)OC[C@H]3O[C@@H](n4cnc5c(N)ncnc54)[C@H](O)[C@@H]3O)[C@@H](O)[C@H]2O)c1	105% (inactive)
Oc1c(CN2CCCC2)cc(COCc2ccc(Br)cc2)c2cccnc12	4.92% (active)
OC(COc1ccccc1Cl)COc1ccccc1Cl	93.2% (inactive)
CC1=CN2C(=O)C3C4=C(CCCC4)SC3N=C2CN1c1c(C)cccc1C (stereo not given)	82.4% (inactive)

Compound	growth
CCN(CC)c1ccc(C(=O)c2ccc(N(CC)CC)cc2)cc1	31.9% (inactive)
CC1(C)OC2C(CO[Si](C)(C)C(C)(C)C)OC(n3c(I)c(C#C[Si](C)(C)C)c(=O)[nH]c3=O)C2O1 (stereo not given)	94.9% (inactive)
C#Cc1cccc(NC(=O)c2ccc(NC(=O)CCl)cc2)c1	59.1% [8.25 µM] (inactive)
Cc1c(C(=O)N[C@@H](Cc2ccccc2)C(=O)C(=O)NCCc2ccccc2)[nH]c2ccccc2c1=O	98.8% (inactive)
O=c1c2cc(F)ccc2sc2c(NCCCN3CCCC3)nc3ccccc3c12	52.8% (inactive)
O=C(CSc1nccc(Nc2ccc(S(=O)(=O)Nc3nccs3)cc2)n1)c1ccc(F)cc1	104% (inactive)
COc1cccc(Nc2nccc(Nc3ccc4[nH]ncc4c3)n2)c1	-68.3% (active)
CCOc1ccccc1-c1cc(-c2cccs2)c(C#N)c(=O)[nH]1	91.2% (inactive)
COc1ccc(/C=C/c2c(C(=O)/C=C/c3cccs3)c(C)nc3ccccc23)cc1	92.5% (inactive)
O=c1[nH][n+](-c2ccc(Cl)cc2)no1	62.1% (inactive)
COc1ccc(C2c3ccc4ccccc4c3Oc3nc(C)[nH]c(=O)c32)cc1 (stereo not given)	109% (inactive)
Cc1nc2ccccc2n1CC1NC(=O)NC1=O (stereo not given)	98.3% (inactive)
Cc1cc(NCc2cc(Nc3ccnc4cc(Cl)ccc34)ccc2F)nc(Cl)n1	56.7% (inactive)
Clc1cc(Cl)cc(Nc2ccc3cc(OCCCN4CCOCC4)ccc3n2)c1	35.6% (inactive)
COc1cc2c(cc1-c1c(C)noc1C)ncc1nc(C3CCCCC3)n(C3CCC(OC(F)F)CC3)c12 (stereo not given)	25.3% (inactive)
COc1ccc(-c2nc3c(N)c(CO)c(C)nc3o2)cc1	92.4% (inactive)
CCCCCCCCCCCCCCCCCCOc1ccccc1CC(=O)OCCC[N+](C)(C)C	54.2% (inactive)
COc1cccc(-c2nn(-c3ccccc3)cc2-c2ccnc(NCCCNC(=O)c3cccc(C(F)(F)F)c3)c2)c1	8.6% (active)
C[n+]1cc2cc(C(N)=O)[nH]c3c(=N)c(Cl)c(N)c1c23	26.3% (inactive)
Cn1c(I)c(C#C[Si](C)(C)C)c(=O)n(C(=O)c2ccccc2)c1=O	80% (inactive)
